Laboratory results reported in paper PMC4336329 (PLoS ONE, 2015).
The campaign covered roughly 310,000 compounds. About 14,000 (4.5%) showed an effect of 50% or more. Effects have a minus sign here. The list comes from a sample in which strong results are over-represented; it also holds similar structures and randomly drawn compounds.

The molecules below were run against human ether-à-go-go-related gene (hERG) potassium channel (human, UniProt Q12809) (assay: primary screen, population patch clamp on CHO cells stably expressing hERG; higher = less effect of the substance).
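Further: peak tail current of the secondary pulse compared with the same well before compound.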

human ether-à-go-go-related gene (hERG) potassium channel, sequence (Q12809 whole entry, looked up): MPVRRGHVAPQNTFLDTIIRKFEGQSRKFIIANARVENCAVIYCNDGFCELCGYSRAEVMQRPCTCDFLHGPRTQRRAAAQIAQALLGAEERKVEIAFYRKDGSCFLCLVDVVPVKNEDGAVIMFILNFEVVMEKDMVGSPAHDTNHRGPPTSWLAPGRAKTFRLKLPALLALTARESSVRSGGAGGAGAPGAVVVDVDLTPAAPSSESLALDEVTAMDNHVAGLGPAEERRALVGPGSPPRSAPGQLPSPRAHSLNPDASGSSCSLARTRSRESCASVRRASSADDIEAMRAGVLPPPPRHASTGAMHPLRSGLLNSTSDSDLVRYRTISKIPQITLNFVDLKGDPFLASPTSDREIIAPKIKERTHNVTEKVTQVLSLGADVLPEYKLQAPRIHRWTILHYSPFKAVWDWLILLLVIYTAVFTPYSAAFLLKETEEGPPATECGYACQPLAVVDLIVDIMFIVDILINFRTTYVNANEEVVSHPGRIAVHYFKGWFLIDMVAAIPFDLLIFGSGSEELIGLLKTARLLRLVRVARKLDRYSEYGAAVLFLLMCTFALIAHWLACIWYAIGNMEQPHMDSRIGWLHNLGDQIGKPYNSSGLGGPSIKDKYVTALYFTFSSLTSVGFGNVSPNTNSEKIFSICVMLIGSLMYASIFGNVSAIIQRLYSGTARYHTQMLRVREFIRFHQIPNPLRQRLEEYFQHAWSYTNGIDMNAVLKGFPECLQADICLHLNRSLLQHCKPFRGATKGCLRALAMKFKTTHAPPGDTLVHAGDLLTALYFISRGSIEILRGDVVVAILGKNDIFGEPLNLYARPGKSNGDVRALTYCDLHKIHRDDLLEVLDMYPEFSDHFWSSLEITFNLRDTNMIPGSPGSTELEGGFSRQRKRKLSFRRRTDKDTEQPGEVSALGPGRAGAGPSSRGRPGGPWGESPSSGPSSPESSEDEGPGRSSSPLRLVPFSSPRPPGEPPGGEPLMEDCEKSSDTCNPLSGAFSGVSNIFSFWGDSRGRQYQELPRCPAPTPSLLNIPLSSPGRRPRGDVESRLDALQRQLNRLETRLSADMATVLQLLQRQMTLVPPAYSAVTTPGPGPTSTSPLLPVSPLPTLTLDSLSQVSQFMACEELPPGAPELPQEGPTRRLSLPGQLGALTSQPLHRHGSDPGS

SMILES	hERG current change (%, negative = inhibition) at 10uM
CC1=C(C(=O)OCC2CCCO2)C(c2ccccc2)C2=C(CCCC2=O)N1 (stereo not drawn)	11.2%
Clc1ccc(-c2cc(-c3nnc4n3CCCCC4)c3ccccc3n2)cc1	-42.1%
O=[N+]([O-])c1cc(C(F)(F)F)cc([N+](=O)[O-])c1NCCN1CCNCC1	4.88%
COc1ccc(-c2nc3cccc(C)n3c2NCC2CCCO2)cc1O.Cl (stereo not drawn)	-5.6%
CCOC(=O)c1c(NC(=O)CCS(=O)(=O)c2ccccc2)sc2c1CC(C)(C)NC2(C)C	-44.9%
CC(C(=O)Nc1ccccc1-c1ccccc1)N1CCN(C(=O)c2ccccc2)CC1 (stereo not drawn)	-66.9%
CCOc1ccc(CN2CCN(C(=O)c3ccccc3)CC2)cc1	-39.5%
CCN(CC(=O)NCc1ccc(Cl)cc1)C(=O)/C=C/c1cc(OC)c(OC)c(OC)c1	3.83%
CC(C)(C)c1ccc(C(=O)Nc2ccc(O)c3c(=O)cc(-c4cccc(Cl)c4)oc23)cc1	17.7%
CCOC(=O)C1CCN(C/C=C/c2ccccc2)CC1	-28.2%
Cc1cccc(NC(=O)CN2CCN(C(=O)c3cnn(Cc4ccccc4)c3)CC2)c1C	-87.2%
Cc1c(C#N)c(NC(=O)c2ccccc2)n(Cc2ccccc2)c1C	2.21%
COc1ccc(C2C3(C#N)C(N)=NC(OC)(OC)C23C#N)cc1 (stereo not drawn)	-53.4%
COc1ccc([C@H]2CC(=O)C=C(c3cccc(Cl)c3)C2)cc1	-11.8%
COc1ccc(-n2c(SCC(=O)N3CCN(c4ccccc4)CC3)nc3c(c2=O)SCC3)cc1	-70%
O=C(c1ccc2nc[nH]c2c1)N1CCN(S(=O)(=O)c2cccc(F)c2)CC1	12%
Cc1sc2ncnc(N3CCC(C(=O)N(C)CC(=O)Nc4ccccc4Br)CC3)c2c1C	-65.8%
Cc1nc2nc(C)c(CCC(=O)N3CCN(c4ccccn4)CC3)c(C)n2n1	-46.1%
O=C(NCc1ccccn1)Nc1cccc([N+](=O)[O-])c1	11.6%
Cc1ccccc1-c1cccc([C@@H]2C[C@H]3CN(Cc4cccnc4)C(=O)[C@]34CCCN24)c1	-59%

SMILES	hERG current change (%, negative = inhibition) at 10uM
CCN(CC)CCNC(=S)Nc1ccc(Cl)cc1	-21.7%
Cc1ccc(C(=O)Nc2cccc(S(=O)(=O)N3CCOCC3)c2)cc1[N+](=O)[O-]	24.5%
N#CCC(=O)Nc1ncn(Cc2ccccc2Cl)n1	15.4%
COc1ccc(C(=O)Nc2ccc(NC(=O)c3cccs3)cc2)cc1Cl	27.5%
Cc1ccc(CN2CCC(n3nccc3NC(=O)C3CCOC3)CC2)cc1 (stereo not drawn)	-26.8%
Cc1ccc(C(C(=O)NC2CCCCC2)N(Cc2cccnc2)C(=O)C2COc3ccccc3O2)o1 (stereo not drawn)	-59.7%
COc1cccc(-c2cc(C(=O)NN3CCOCC3)c3ccccc3n2)c1	-24.3%
CC(C)c1ccc(C(=O)N2CCCN(C(=O)c3ccc(C(C)C)cc3)CC2)cc1	-32.9%
O=C(Nc1nc2c(F)cccc2s1)C1CC1	-8.38%
COc1ccc([N+](=O)[O-])cc1Nc1c2ccccc2nc2ccccc12	9.54%
CC(CCc1ccccc1)NC(=O)c1ccccc1Cl (stereo not drawn)	-4.82%
O=C(/C=C/c1ccc(F)cc1)NCCCn1ccnc1	-31.9%
COC(=O)COc1ccc2cccc(-n3cnnn3)c2c1	12.5%
O=c1ccc(-c2nc3ccccc3n2Cc2ccccc2Cl)c[nH]1	-11.9%
O=C(Nc1nc(-c2ccccn2)cs1)c1ccc(Br)s1	7.34%
O=C(Nc1ccc(-c2nnn(CC(=O)N3CCN(C(=O)c4ccco4)CC3)n2)cc1)c1ccc(F)cc1	3.09%
C=CCn1c(SCC(=O)c2ccc(OC)cc2)nnc1-c1cc2cccc(OC)c2o1	25.8%
Cc1ccc(Nc2nc(-c3c(C)nc4ncccn34)cs2)cc1	-10.4%
CCOc1ccc(NCc2cccn2-c2nnc(N3CCC(C(=O)NCCCN4CC(C)CC(C)C4)CC3)s2)cc1 (stereo not drawn)	-66.2%
CC(=O)N1CCN(C(=O)COc2ccc(Br)cc2)CC1	-17.8%

SMILES	hERG current change (%, negative = inhibition) at 10uM
CC(C)(C)c1ccc(OCC(=O)N2CCN(c3ccccn3)CC2)cc1	-51.7%
Cn1c(=O)cc(OCCCC(=O)NCCN2CCN(c3ccccc3F)CC2)c2ccccc21	-7.18%
Cc1cccc(C)c1NC(=O)CCc1nnc2ccc(N3CCCC3)nn12	10.3%
O=C(NCCc1csc(-c2ccccc2)n1)c1ccccc1F	-49.5%
CC1CCCC(NC(=O)c2ccc(COc3ccccc3)o2)C1C (stereo not drawn)	0.0111%
CCCCCN1C=CC(=C2C(=O)c3ccccc3C2=O)C=C1	-61%
COc1ccc(-c2[nH]ncc2/C=N/NC(=O)c2cccc([N+](=O)[O-])c2)cc1OC	-62.1%
CCCCOCCCn1c(N)c(C(=O)OC(C)COC)c2nc3ccccc3nc21 (stereo not drawn)	-9.66%
COc1ccc(CN2CCC(n3nccc3NC(=O)C3CCCC3)CC2)cc1	-68.9%
OCC1(CO)COC(CCc2ccccc2)=N1	16.1%
O=C(COc1coc(CN2CCN(c3ccccc3)CC2)cc1=O)Nc1ccccc1F	-3.41%
CCOC(=O)c1ccc(NC(=S)N(CCCN2CCCC(C)C2)Cc2cccs2)cc1 (stereo not drawn)	-76.3%
COc1cc(OC)cc(-c2c(-c3cccs3)c3cc(-c4ccn[nH]4)ccc3n2C)c1	7.72%
C/C(=N\O)c1ccc2c(c1)OCCO2	14.3%
Cc1ccccc1CN1CCN(C/C=C/c2ccccc2)CC1	8.81%
O=C(Nc1ccnn1C1CCN(Cc2cccc(OCCO)c2)CC1)C1CCCC1	-24.8%
CC(C)Nc1nnc(SCC(=O)/C=C2\N(C)c3ccccc3C2(C)C)s1	-65.1%
CC(Sc1nc2cc(Cl)ccc2s1)C(=O)Nc1ccc2c(c1)OCO2 (stereo not drawn)	6.08%
COc1cc(NC(=O)CN2CCN(c3ccccc3F)CC2)cc(OC)c1	-10.2%
CC[C@@H]1CN(C)[C@H]2Cc3c([nH]c4ccccc34)C(=O)C[C@@H]1[C@@H]2C(=O)OC	11.8%
